This is part of a sample that, as a whole, favours compounds with a hit. Of some 83,000 tested, about 20% had one in any assay.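 96-well plates, one dose, 48 hours. Percent growth reported; active if below 10.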 Calls of active or inactive are those of the source.
Experiments:
Experiment in all cases: NCI-60 one-dose screen, 48 h (100 = growth as untreated, 0 = no growth, -100 = all killed)
Details in all cases: 10 µM unless noted
HCT-15 colon = test system: HCT-15 colon
HT29 colon = test system: HT29 colon
SNB-75 CNS = test system: SNB-75 CNS
SNB-19 CNS = test system: SNB-19 CNS
U251 CNS = test system: U251 CNS
PC-3 prostate = test system: PC-3 prostate
SK-MEL-5 melanoma = test system: SK-MEL-5 melanoma
UACC-62 melanoma = test system: UACC-62 melanoma
LOX IMVI melanoma = test system: LOX IMVI melanoma
SK-MEL-28 melanoma = test system: SK-MEL-28 melanoma

Measured: growth

COc1ccccc1C(=O)Nc1cccc(-c2cc(=O)c3c(OC)c(OC)c(OC)cc3o2)c1
inactive: HCT-15 colon 41.5% | HT29 colon 24.6% | SNB-75 CNS 83.2% | SNB-19 CNS 36.2% | U251 CNS 39% | PC-3 prostate 30% | SK-MEL-5 melanoma 25% | UACC-62 melanoma 43.1% | LOX IMVI melanoma 35.4% | SK-MEL-28 melanoma 56%

O=C(/C=C/c1c[nH]c2ccccc12)c1cc2ccccc2o1
inactive: HCT-15 colon 83.3% | HT29 colon 98.9% | SNB-75 CNS 92% | SNB-19 CNS 96.2% | U251 CNS 98.2% | PC-3 prostate 75.6% | SK-MEL-5 melanoma 102% | UACC-62 melanoma 87.6% | LOX IMVI melanoma 91.7% | SK-MEL-28 melanoma 96.6%

CC1(C)C(O)NC(Cl)=C(C#N)C1(C#N)C#N (stereo not given)
inactive: HCT-15 colon 153% | HT29 colon 101% | SNB-75 CNS 98.4% | SNB-19 CNS 105% | U251 CNS 110% | PC-3 prostate 114% | SK-MEL-5 melanoma 114% | UACC-62 melanoma 131% | LOX IMVI melanoma 109% | SK-MEL-28 melanoma 108%

O=C(O)CS(=O)c1ccc(Cl)cc1 (stereo not given)
inactive: HCT-15 colon 95.9% | HT29 colon 105% | SNB-75 CNS 103% | SNB-19 CNS 104% | U251 CNS 99.7% | PC-3 prostate 110% | SK-MEL-5 melanoma 102% | UACC-62 melanoma 111% | LOX IMVI melanoma 91% | SK-MEL-28 melanoma 105%

Clc1ccc(N/N=C/c2ccccn2)nc1
inactive: HCT-15 colon 20.6% | HT29 colon 27.3% | SNB-75 CNS 21.7% | SNB-19 CNS 28.2% | U251 CNS 18.1% | PC-3 prostate 39.3% | SK-MEL-28 melanoma 20%
active: SK-MEL-5 melanoma -66.3% | UACC-62 melanoma -7.02% | LOX IMVI melanoma -6.42%

CC(=O)NNC(=O)c1sc(NC(C)=O)nc1C
inactive: HCT-15 colon 95.7% | HT29 colon 87.3% | SNB-75 CNS 99.2% | SNB-19 CNS 92.4% | U251 CNS 102% | PC-3 prostate 90.8% | SK-MEL-5 melanoma 103% | UACC-62 melanoma 91.9% | LOX IMVI melanoma 94.4% | SK-MEL-28 melanoma 95.9%

O=C(NCCCl)Nc1nccnc1OCc1ccc(F)cc1
inactive: HCT-15 colon 104% | HT29 colon 102% | SNB-75 CNS 90.3% | SNB-19 CNS 94.9% | U251 CNS 101% | PC-3 prostate 96.5% | SK-MEL-5 melanoma 107% | UACC-62 melanoma 93.7% | LOX IMVI melanoma 98.3% | SK-MEL-28 melanoma 109%

Clc1ccc(N/N=C(\c2ccccc2)c2ccccn2)nc1
inactive: HCT-15 colon 17.9% | HT29 colon 19.3% | SNB-75 CNS 25.2% | SNB-19 CNS 24.4% | PC-3 prostate 28.6% | SK-MEL-28 melanoma 25.4%
active: U251 CNS 9.27% | SK-MEL-5 melanoma -36% | UACC-62 melanoma -18.3% | LOX IMVI melanoma -1.02%

CC(=O)O.[In]
inactive: HCT-15 colon 109% | HT29 colon 105% | SNB-75 CNS 90.6% | SNB-19 CNS 109% | U251 CNS 98.8% | PC-3 prostate 99.7% | SK-MEL-5 melanoma 95.2% | UACC-62 melanoma 102% | LOX IMVI melanoma 35.3% | SK-MEL-28 melanoma 112%

Cc1ccc(C(=O)Nc2ccc(CN3CCN(C)CC3)c(C(F)(F)F)c2)cc1C#Cc1cncc2ncccc12
active: HCT-15 colon -92.9% | HT29 colon -89.3% | SNB-75 CNS -83.9% | SNB-19 CNS -99.3% | U251 CNS -93.8% | PC-3 prostate -69.3% | SK-MEL-5 melanoma -99.3% | UACC-62 melanoma -84.8% | LOX IMVI melanoma -79% | SK-MEL-28 melanoma -90.4%

Cc1nc2c(nnn2-c2ccccc2)c2nc(-c3ccccc3)oc(=O)c12
inactive: HCT-15 colon 101% | HT29 colon 113% | SNB-75 CNS 99.1% | SNB-19 CNS 104% | U251 CNS 110% | PC-3 prostate 105% | SK-MEL-5 melanoma 104% | UACC-62 melanoma 97.2% | LOX IMVI melanoma 98.3% | SK-MEL-28 melanoma 104%

Cc1nn(-c2ccccc2)c(N)c1N=C1NC(=O)/C(=C/c2ccc(Cl)cc2)S1
inactive: HCT-15 colon 80.6% | HT29 colon 106% | SNB-75 CNS 58.9% | SNB-19 CNS 83.6% | U251 CNS 79.1% | PC-3 prostate 76.8% | SK-MEL-5 melanoma 92.1% | UACC-62 melanoma 77.3% | LOX IMVI melanoma 89.7% | SK-MEL-28 melanoma 92.3%

Cc1c(Cc2ccccc2)c(=O)oc2c(C)c(OCc3n[nH]c(=S)o3)ccc12
inactive: HCT-15 colon 75.7% | HT29 colon 86.8% | SNB-75 CNS 71.4% | SNB-19 CNS 85.8% | U251 CNS 64.4% | PC-3 prostate 11.2% | SK-MEL-5 melanoma 83.8% | UACC-62 melanoma 90.4% | LOX IMVI melanoma 64.5% | SK-MEL-28 melanoma 110%

CCCCCCCCc1ccc(CCC(N)(CO)CO)cc1
active: HCT-15 colon -10% | HT29 colon -83.4% | U251 CNS -85.2% | LOX IMVI melanoma -54%
inactive: SNB-75 CNS 57.6% | SNB-19 CNS 52.5% | PC-3 prostate 37.1% | SK-MEL-5 melanoma 90.7% | UACC-62 melanoma 86.2% | SK-MEL-28 melanoma 92.8%

CCCNC(=O)Oc1ccc(/C(=C(/C)Cc2ccc(OC)cc2)c2ccc(OCCN3CCCC3)cc2)cc1
active: HT29 colon 0.741%
inactive: HCT-15 colon 16.9% | SNB-75 CNS 48.2% | SNB-19 CNS 78.6% | U251 CNS 48.6% | PC-3 prostate 56.4% | SK-MEL-5 melanoma 11.7% | UACC-62 melanoma 52.5% | LOX IMVI melanoma 48.4% | SK-MEL-28 melanoma 55.8%

C#CCCCCCCC[C@@H]1OC(=O)[C@H]([C@@H](C)CC)NC(=O)[C@@H]([C@@H](C)CC)NC(=O)CC(=O)[C@@H]1C
inactive: HCT-15 colon 97.3% | HT29 colon 122% | SNB-75 CNS 80.9% | SNB-19 CNS 97.6% | U251 CNS 105% | PC-3 prostate 90.8% | SK-MEL-5 melanoma 102% | UACC-62 melanoma 83% | LOX IMVI melanoma 92% | SK-MEL-28 melanoma 109%

CC(=O)N1N=C(c2ccc(Cl)cc2)CC1c1cn(-c2ccccc2)nc1-c1ccc([N+](=O)[O-])cc1 (stereo not given)
inactive: HCT-15 colon 92.6% | HT29 colon 93.8% | SNB-75 CNS 72.5% | SNB-19 CNS 90.1% | U251 CNS 96.9% | PC-3 prostate 108% | SK-MEL-5 melanoma 101% | UACC-62 melanoma 85.1% | LOX IMVI melanoma 97.8% | SK-MEL-28 melanoma 110%

COc1ccc2nc3cc(Cl)ccc3c(NCCCNC(C)=O)c2c1
inactive: HCT-15 colon 23.6% | HT29 colon 27% | SNB-75 CNS 68.9% | SNB-19 CNS 43.4% | U251 CNS 32.3% | PC-3 prostate 39.6% | SK-MEL-5 melanoma 23.5% | UACC-62 melanoma 42.6% | LOX IMVI melanoma 15.9% | SK-MEL-28 melanoma 38.8%

COc1ccc(-n2nnnc2-c2cn[nH]c2C(F)(F)F)cc1
inactive: HCT-15 colon 110% | HT29 colon 93.1% | SNB-75 CNS 102% | SNB-19 CNS 101% | U251 CNS 94.8% | PC-3 prostate 105% | SK-MEL-5 melanoma 94.4% | UACC-62 melanoma 83.6% | LOX IMVI melanoma 95.6% | SK-MEL-28 melanoma 96.2%

O=C(N/N=C\c1ccc(Cl)cc1)C(=O)N/N=C\c1ccc(Cl)cc1
inactive: HCT-15 colon 101% | HT29 colon 103% | SNB-75 CNS 88.3% | SNB-19 CNS 96% | U251 CNS 101% | PC-3 prostate 94.5% | SK-MEL-5 melanoma 109% | UACC-62 melanoma 97.4% | LOX IMVI melanoma 106% | SK-MEL-28 melanoma 111%

COC(=O)CC(=O)C(=O)OC
inactive: HCT-15 colon 103% | HT29 colon 106% | SNB-75 CNS 92.2% | SNB-19 CNS 107% | U251 CNS 102% | PC-3 prostate 99.8% | SK-MEL-5 melanoma 101% | UACC-62 melanoma 108% | LOX IMVI melanoma 55.1% | SK-MEL-28 melanoma 111%

O=C(O)c1ccc(-c2nn(-c3ccc(C(=O)O)cc3)cc2CNc2ccc(Br)cc2)cc1
inactive: HCT-15 colon 100% | HT29 colon 99% | SNB-75 CNS 97.6% | SNB-19 CNS 105% | U251 CNS 106% | PC-3 prostate 101% | SK-MEL-5 melanoma 103% | UACC-62 melanoma 97.6% | LOX IMVI melanoma 102% | SK-MEL-28 melanoma 103%

CCC(CCCN1C(=O)c2ccccc2C1=O)Nc1cc(OC)cc2c(C)ccnc12 (stereo not given)
inactive: HCT-15 colon 91.5% | HT29 colon 100% | SNB-75 CNS 92.2% | SNB-19 CNS 102% | U251 CNS 90.7% | PC-3 prostate 89.1% | SK-MEL-5 melanoma 85.3% | UACC-62 melanoma 69.5% | LOX IMVI melanoma 95.8% | SK-MEL-28 melanoma 101%

CC(=O)Nc1ccc(C(=O)/C=C/c2ccc(N(C)C)cc2)cc1
inactive: HCT-15 colon 94.1% | HT29 colon 91.3% | SNB-75 CNS 99.7% | SNB-19 CNS 109% | U251 CNS 93.9% | PC-3 prostate 94.6% | SK-MEL-5 melanoma 98.7% | UACC-62 melanoma 102% | LOX IMVI melanoma 96.1% | SK-MEL-28 melanoma 108%

COc1ccc(/C=C2\CCCC3=C2N=C2SC=NN2C3c2ccc(OC)c(OC)c2)cc1OC (stereo not given)
active: LOX IMVI melanoma 9.24%
inactive: HCT-15 colon 34.2% | HT29 colon 14.4% | SNB-75 CNS 40.1% | SNB-19 CNS 68.6% | U251 CNS 30.2% | PC-3 prostate 67.9% | SK-MEL-5 melanoma 30.8% | UACC-62 melanoma 38.1% | SK-MEL-28 melanoma 66%

CCC(C)C1NC(=O)C(CC(C)C)NC(=O)C(C)NC(=O)C(C(C)C)NC(=O)C(CCCCN)NC(=O)C(CC(C)C)NC(=O)C(C(C)C)NC(=O)[C@H](C)NC(=O)C(C(C)CC)NC(=O)C(CCCN=C(N)N)NC(=O)C(CCCCN)NC(=O)C(CCCN=C(N)N)NC(=O)C(CCCCN)NC(=O)C([C@H](C)CC)NC(=O)C(CCCCN)NC1=O (stereo not given in full)
inactive: HCT-15 colon 26.7% | SNB-75 CNS 28.8% | SNB-19 CNS 17.4% | UACC-62 melanoma 21.3% | LOX IMVI melanoma 35.4% | SK-MEL-28 melanoma 41.3%
active: HT29 colon 3.41% | U251 CNS 3.51% | PC-3 prostate -4.78% | SK-MEL-5 melanoma 1.67%

COC(=O)c1ccc2[nH]c(O)c(C(=Nc3ccc(N(C)C(=O)CN4CCN(C)CC4)cc3)c3ccc(N)cc3)c2c1
inactive: HCT-15 colon 99.4% | HT29 colon 42.6% | SNB-75 CNS 42.5% | SNB-19 CNS 83.9% | U251 CNS 82.2% | PC-3 prostate 83.4% | SK-MEL-5 melanoma 85.2% | UACC-62 melanoma 110% | LOX IMVI melanoma 74.6% | SK-MEL-28 melanoma 87.1%
